Records with an inconclusive call do not appear. Active and inactive are the calls of the source. The call rests on the fitted dose curve; in most records, active means well fitted curve in the direction sought with a large enough effect; inconclusive means small, poorly fitted or top-dose-only effect, or another doubt; inactive means no such curve, though single readings can be large; an effect the other way counts as inactive or inconclusive.
Experiments:
[1] = qHTS assay for measurement of the activity of small molecule inhibitors on Zika virus induced Caspase-3 activity in human iPSC derived neural progenitor cells (hNPCs) (AID 1224857); further: % of control where 0% means no effect; nearly all actives have a fitted effect of over 65% in size
Summary of the method: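 Cells were plated at 350 per well and grown 16 to 20 hours. Compound pretreatment lasted one hour, after which ZIKV (2 FFU/cell) was added for 6 hours. Percent inhibition was normalized between uninfected and infected controls.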

[2] = qHTS assay for measurement of the activity of small molecule inhibitors on Zika virus induced Caspase-3 activity in human astrocytoma cells (AID 1224859);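 further: plate controls were ZIKV-infected untreated cells for no effect and uninfected cells for full effect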
Summary of the method: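 Percent inhibition of virus-induced caspase-3/7 signal is calculated against uninfected and ZIKV-infected control cells. Cells are SNB-19, infected at 2 FFU/cell for 6 h after 1 h compound exposure.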

[3] = qHTS assay to identify small molecule inhibitors of chordoma cells - UCH-1 (AID 1259355); further: on the % scale 0 is the no-effect control and ±100 the full control effect; nearly all actives have a fitted effect of over 55% in size
Summary of the method: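 A 48hr growth-inhibition format: each drug tested at 15 concentrations together with added auranofin, camptothecin, doxorubicin, rubitecan and topotecan, with cell viability quantified as CellTiter-Glo luminescence.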

[4] = qHTS assay to identify small molecule inhibitors of chordoma cells - UCH-2 (AID 1259356); further: series mostly up to about 46 µM; on the % scale 0 is the no-effect control and ±100 the full control effect
[5] = P-glycoprotein substrates identified in KB-8-5-11 adenocarcinoma cell line, qHTS therapeutic library screen (AID 1346987); further: series mostly up to about 44 µM; on the % scale 0 is the no-effect control and ±100 the full control effect; nearly all actives have a fitted effect of over 65% in size
Summary of the method: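 In this qHTS, P-gp-rich KB-8-5-11 cells received library compounds across a concentration range. Viability was quantified by luminescence after 72 h at 37 degree C.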

[6] = NS1 protein of Zika virus - qHTS assay to identify small molecule inhibitors in human HEK 293 cells (AID 1347053);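 further: series mostly up to about 46 µM; plate controls were infected untreated cells for no effect and uninfected cells for full effect; nearly all actives have a fitted effect of over 55% in size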
Summary of the method: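 Compound-treated (1 h pre-infection) HEK 293 cells infected with ZIKV MR766, MOI = 0.5; after 24 h at 37 C, NS1 read by TR-FRET; data normalized to uninfected and infected controls.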

CN(C)CCCO[C@@H]1[C@H]2OC(C)(C)O[C@H]2O[C@@H]1C(O)CO (stereo partly specified)
inactive: outcome [1] | outcome [2] | activity, negative = inhibition [3] -7.27% [at 1.88 µM] | outcome [4] | Potency [5] | Potency [6]

CN1CCOC(c2ccccc2)c2ccccc2C1 (stereo unspecified)
inactive: outcome [1] | outcome [2] | Potency [3] | outcome [4] | Potency [5] | Potency [6]

Cc1cc(CC(=O)O)n(C)c1C(=O)c1ccc(Cl)cc1
inactive: outcome [1] | outcome [2] | Potency [3] | outcome [4] | Potency [5] | Potency [6]

N[C@H](C(=O)O)c1ccc(O)cc1
inactive: outcome [1] | outcome [2] | Potency [3] | outcome [4] | Potency [5] | Potency [6]

Nc1nc2c(ncn2CCC(CO)CO)c(=O)[nH]1
inactive: outcome [1] | outcome [2] | Potency [3] | outcome [4] | Potency [5] | Potency [6]

Nc1ccc(S(=O)(=O)NC(=O)c2ccccc2)cc1
inactive: outcome [1] | outcome [2] | Potency [3] | outcome [4] | Potency [5] | Potency [6]

Cn1cc[nH]c1=S
inactive: outcome [1] | outcome [2] | Potency [3] | outcome [4] | Potency [5] | Potency [6]

CC12CCC(CC1)C(C)(C)O2
inactive: outcome [1] | outcome [2] | Potency [3] | outcome [4] | Potency [5] | Potency [6]

CC(O)COc1ccccc1 (stereo unspecified)
inactive: outcome [1] | outcome [2] | Potency [3] | outcome [4] | Potency [5] | Potency [6]

C=CCn1c(=O)n([C@@H]2O[C@H](CO)[C@@H](O)[C@H]2O)c2nc(N)[nH]c(=O)c21
inactive: outcome [1] | outcome [2] | Potency [3] | outcome [4] | Potency [5] | Potency [6]

CCC(=O)c1ccc(O)cc1
inactive: outcome [1] | outcome [2] | Potency [3] | outcome [4] | Potency [5] | Potency [6]

CC(C)(C)NCC(O)COc1ccc(NC(=O)NC2CCCCC2)cc1 (stereo unspecified)
inactive: outcome [1] | outcome [2] | Potency [3] | outcome [4] | Potency [5] | Potency [6]

CC1=C(C/C=C(\C)CCC[C@H](C)CCC[C@H](C)CCCC(C)C)C(=O)c2ccccc2C1=O
inactive: outcome [1] | outcome [2] | Potency [3] | outcome [4] | Potency [5] | Potency [6]

OC[C@H]1O[C@@H](O[C@@H]2[C@@H](CO)O[C@](O)(CO)[C@H]2O)[C@H](O)[C@@H](O)[C@H]1O
inactive: outcome [1] | outcome [2] | Potency [3] | outcome [4] | Potency [5] | Potency [6]

NS(=O)(=O)c1cc2c(cc1C(F)(F)F)NC(Cc1ccccc1)NS2(=O)=O (stereo unspecified)
inactive: outcome [1] | outcome [2] | Potency [3] | outcome [4] | Potency [5] | Potency [6]

NS(=O)(=O)c1cc2c(cc1Cl)NC(CSCc1ccccc1)=NS2(=O)=O
inactive: outcome [1] | outcome [2] | Potency [3] | outcome [4] | Potency [5] | Potency [6]

NC(=O)NC(=O)Cc1ccccc1
inactive: outcome [1] | outcome [2] | Potency [3] | outcome [4] | Potency [5] | Potency [6]

O=C(O)[C@H](O)c1ccccc1
inactive: outcome [1] | outcome [2] | Potency [3] | outcome [4] | Potency [5] | Potency [6]

CCCCOc1cc(C(=O)OCCN(CC)CC)ccc1N
inactive: outcome [1] | outcome [2] | Potency [3] | outcome [4] | Potency [5] | Potency [6]

CC1(C)CO[C@@H](CC(=O)O)CN1
inactive: outcome [1] | outcome [2] | Potency [3] | outcome [4] | Potency [5] | Potency [6]

CO/N=C(\C(=O)N[C@@H]1C(=O)N2C(C(=O)O)=C(CSc3nc(=O)c(O)nn3C)CS[C@H]12)c1csc(N)n1
inactive: outcome [1] | outcome [2] | Potency [3] | outcome [4] | Potency [5] | Potency [6]

O=C(O)c1ccccc1-c1ccc(C(F)(F)F)cc1
inactive: outcome [1] | outcome [2] | Potency [3] | outcome [4] | Potency [5] | Potency [6]

CC1(C)Oc2ccc(C#N)cc2[C@@H](N2CCCC2=O)[C@@H]1O
inactive: outcome [1] | outcome [2] | Potency [3] | outcome [4] | Potency [5] | Potency [6]

CCn1cc(C(=O)O)c(=O)c2cnc(N3CCNCC3)nc21
inactive: outcome [1] | outcome [2] | Potency [3] | outcome [4] | Potency [5] | Potency [6]

O=C1O[C@H]([C@@H](O)CO)C(O)=C1O
inactive: outcome [1] | outcome [2] | Potency [3] | outcome [4] | Potency [5] | Potency [6]

O=c1cc(CO)occ1O
inactive: outcome [1] | outcome [2] | Potency [3] | outcome [4] | Potency [5] | Potency [6]

CC1CC(OC(=O)C(O)c2ccccc2)CC(C)(C)N1C (stereo unspecified)
inactive: outcome [1] | outcome [2] | Potency [3] | outcome [4] | Potency [5] | Potency [6]

C/C(=C(\CCOP(=O)(O)O)SC(=O)c1ccccc1)N(C=O)Cc1cnc(C)nc1N
inactive: activity change, negative = inhibition [1] 4.2% [at 4.53 µM] | activity change, negative = inhibition [2] 26.7% [at 4.53 µM] | Potency [3] | outcome [4] | Potency [5] | activity change, negative = inhibition [6] 3.35% [at 4.81 µM]

CN(C)CCN(Cc1ccccc1)c1ccccn1
inactive: outcome [1] | outcome [2] | Potency [3] | outcome [4] | Potency [5] | Potency [6]

CN1CCCCC1CCN1c2ccccc2Sc2ccc(S(C)=O)cc21 (stereo unspecified)
inactive: outcome [1] | outcome [2] | Potency [3] | outcome [4] | Potency [5] | Potency [6]

COc1cc2[nH]c(=O)[nH]c(=O)c2cc1OC
inactive: outcome [1] | outcome [2] | Potency [3] | outcome [4] | Potency [5] | Potency [6]

— PubChem BioAssay (NCATS)
